Bioassay records deposited in PubChem BioAssay by National Center for Advancing Translational Sciences (NCATS).
The list is not random: actives were taken first. Their share in the collection is about 2%.
hERG WT inh = KCNH2 (human, wildtype) channel inhibition. Q12809. U2OS, BacMam KCNH2, thallium flux FluxOr; active compounds read low. activity change, % at 1.84 µM. actives 0.37% (n = 340,000);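 active = maximum activity change below -70%; inconclusive = maximum activity change between -70% and -50%; inactive = maximum activity change above -50%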
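U2OS cells were transduced with wild-type KCNH2 virus (2.03 x 10^8 / mL) for 4 h at room temperature, then cultured overnight at 37 C. Thallium flux was read with FluxOr dye. Rate constants were normalized to DMSO controls.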
Six1-Eya2 blk = Six1/Eya2 interaction inhibition; Q15475+O00167; AlphaScreen GST-Six1/His-Eya2 binding, biochemical; active compounds read low; activity change, % (test concentration not listed); actives 0.56% (n = 360,000); AID 651725
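Compounds are tested against tagged Six1 and Eya2 proteins bridged by glutathione donor and nickel acceptor beads; after a one-hour incubation at 37 °C without light, AlphaScreen emission is recorded.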
KDM4E inh = inhibitors of human JMJD2E histone demethylase; B2RXH2; JMJD2E catalytic domain, FDH-coupled NADH fluorescence (FDH is formaldehyde dehydrogenase); Potency, µM (highest dose often 57.1 µM), without a hit: at the top dose activity change, negative = inhibition, usual class: inhibitors; actives 1.6% (n = 230,000); AID 2147; active = well fitted inhibition curve with a large enough effect, not every such curve was filed as active; inconclusive = small, poorly fitted or top-dose-only effect, or another doubt; inactive = no such curve, though single readings can be large or run the other way;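 note: potency is the fitted concentration of half-maximal effect; 0% = wells with enzyme and -100% = buffer wells without enzyme; nearly all actives have a fitted effect of over 50% in size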
CtBP-E1A blk = blocks the CtBP interaction with E1A | AID 651724 | activity change, % (test concentration not listed) | actives 0.49% (n = 340,000) | AlphaScreen GST-E1A/His-CtBP binding, 1536-well; active compounds read low
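AlphaScreen with 125 nM GST-E1A and 125 nM His-CtBP (5X stocks) in Tris pH 8.0, 300 mM NaCl, BSA, Tween 20, TCEP. Compounds preincubated 2 h at 37 deg C, then glutathione donor/nickel acceptor beads added for 1 h at 37 deg C in dark.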
KCNH2 3.1 inh = blocks the human KCNH2 3.1 channel isoform. U2OS KCNH2 3.1, thallium flux FluxOr; active compounds read low. activity change, % (tested at about 1.8 µM). actives 0.95% (n = 340,000);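 active = maximum activity change below -70%; inconclusive = maximum activity change from -70% to -50%; inactive = maximum activity change above -50%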;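 note: thallium influx rate constant from kinetic fluorescence after stimulation buffer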
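Virally transduced U2OS (3.1 isoform, 4 h infection in dark at RT) → overnight 37 C → FluxOr + Red40 in HBSS/HEPES, 45 min → stimulation buffer, 2 min kinetic read → rate constant vs DMSO controls.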
Starred values were filed as active, the others as inactive; i = inactive; ? = inconclusive; . = no result given; ! = not confirmed by another sample. Cut-off read from the data, not from the text of the source, unless noted: active = activity change below about -65%; inconclusive = mostly about -30% to -63%; inactive = weaker than that. Unless noted, % is set by controls: 0 for no effect and ±100 for the full control effect.

SMILES | hERG WT inh | Six1-Eya2 blk | KDM4E inh | CtBP-E1A blk | KCNH2 3.1 inh
O=C(Nc1ccccc1)C1=C(N2CCOCC2)/C(=C/c2cccnc2)CC1 | -10 | -4 | ? | 10 | 11
CCOC(=O)c1c(C)[nH]c(C)c1S(=O)(=O)N(C)Cc1ccco1 | 2 | -1 | . | 2 | 17
COc1cccc(C(NC(C)=O)c2ccc3cccnc3c2O)c1 (stereo not given) | -82* | -67* | . | -91* | -5
CCOc1ccc(NS(=O)(=O)c2ccc(NC(=O)C3CCCO3)cc2)cc1 (stereo not given) | 3 | 2 | -1% | 1 | -2
CCOC(=O)C1=C(C)N=c2s/c(=C/c3cccc([N+](=O)[O-])c3O)c(=O)n2C1c1ccccc1 (stereo not given) | 5 | -71* | . | -80* | 17
CC(C)CNc1oc(-c2ccccc2Cl)nc1C#N | i | -5 | ? | -7 | -9
N#Cc1cccc(N=c2ssnc2Cl)c1 | 1 | 8 | -22% | 5 | -14
Cc1nn(-c2ccccc2)c(C)c1/C=C/C(=O)OCC(=O)NC1CCS(=O)(=O)C1 (stereo not given) | 1 | -3 | 1% | -75* | 29
OCCNC(=S)Nc1ccc2c(c1)OCCO2 | 0 | 9 | -3% | 2 | 0
Cc1ccc(S(=O)(=O)/N=C2/C=C(Sc3ncn[nH]3)C(=O)c3ccccc32)c(C)c1 | . | . | 8.9µM* | . | .
COc1cccc(Nc2nc(-c3sc(C)nc3C)cs2)c1 | -5 | -13 | . | . | 1
O=C(c1ccc2c(c1)OCO2)C1CCCN(Cc2ccc(OC(F)F)cc2)C1 (stereo not given) | -8 | -13 | . | . | -94*
CCCN(CCC)CCNC(=O)CCC(=O)Nc1ccc2nc(N3CCOCC3)cc(C)c2c1 | 3 | 2 | . | -9 | -174*
CC(C)c1ccc(S(=O)(=O)N2CCN(C(=O)c3ccco3)CC2)cc1 | -14 | 11 | 1% | 14 | 0
COC(=O)CCC(=O)OC1(C)C(=O)C=C2C=C(C3CC3)N(CCCCO)C=C2C1=O (stereo not given) | -5 | 2 | 20µM*! | 4 | 17
Cc1ccc(Cl)cc1N1CCN(CC(O)COC(C)C)CC1 (stereo not given) | 28 | -2 | 9% | 7 | -77*
Cc1ccccc1NC(=O)COc1coc(CN2CCN(Cc3ccccc3)CC2)cc1=O | -1 | 6 | . | -6 | -2
N=c1c2c(-c3ccccc3)c(-c3ccccc3)n(Cc3ccco3)c2ncn1Cc1ccco1 | ? | -28 | 3% | -27 | -93*
CCOC(=O)C1=C(C)N=c2s/c(=C/c3ccco3)c(=O)n2C1c1cccc(OC)c1 (stereo not given) | -12 | -22 | -3% | -13 | 14
Cc1ccc(OCC(=O)N2CCN(c3ccc([N+](=O)[O-])c(N4CCOCC4)c3)CC2)cc1 | 13 | -16 | 6% | 0 | 0
O=C(CCN1C(=O)/C(=C\c2ccccc2Cl)SC1=S)Nc1cccnc1 | -3 | -15 | . | -4 | -7
CCOC(=O)C1=C(C)NC2=C(C(=O)C(C(=O)OCC)C(c3ccccc3OC)C2)C1c1ccccn1 (stereo not given) | -4 | 6 | ? | 17 | -2
COc1cc2c(cc1[N+](=O)[O-])n(C(C)C)c(=O)n2C(C)C | -2 | -4 | -5% | . | 1
CCOC(=O)C1(CCOc2ccccc2)CCN(CCCn2cccn2)CC1 | -38 | -7 | -5% | 9 | -88*
COc1ccc(CNCC(O)(c2ccccc2)c2ccc(Cl)cc2)cc1 (stereo not given) | -22 | 7 | 6% | 11 | -72*
SMILES | hERG WT inh | Six1-Eya2 blk | KDM4E inh | CtBP-E1A blk | KCNH2 3.1 inh
OC(CCCN1CCCCC1)(c1ccccc1)c1ccc(C(F)(F)F)cc1 (stereo not given) | 2 | 0 | . | 1 | -73*
O=C(N/N=C(\Cc1ncc[nH]1)c1ccccc1)c1ccccc1 | . | . | 4% | . | .
O=C(c1cccs1)N1CCN(C(=O)c2cn(-c3ccccc3)nc2-c2ccccc2)CC1 | -129* | 2 | . | 5 | -172*
COc1cc(/C=N/NC(=O)/C(=C/c2ccccc2)CCO)ccc1O | 5 | -9 | 10% | -1 | -12
CN(C)CC(=O)c1c(N)n(Cc2ccccc2)c(=O)n(C)c1=O | 7 | 15 | 3% | 0 | 1
CCOc1ccc2nc(NC(=O)CN3CCC(n4nnc5cc(F)ccc54)CC3)sc2c1 | -10 | -25 | -4% | -22 | -89*
